# Measured values reported in PubChem BioAssay.
# Calls of active or inactive are those of the source. Unless noted, how the calls were made is not given here.
# Columns and labels:
# [1] = system: Wnt5a (protein binding on small-molecule microarray); test: Wnt5a binders on small-molecule microarray, primary screen, biophysical, 635/667 nm fluorescence (AID 1142); details: 635 nm fluorescence, higher = more signal;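 further: fluorescence read at 667 nm with signal to noise per printed feature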
# [2] = cell viability in Huh7 cells, primary screen, cytotoxicity control for HCV replication inhibitor project, CellTiter-Glo luminescence, basal, 48 h (AID 1143); details: Huh7 HCV replicon, higher = more signal, called active from +8 up or from −8 down;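 further: Huh7 hepatoma cells carrying a hepatitis C replication reporter with no stimulus; test concentration not given here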
# [3] = P. aeruginosa biofilm formation inhibitors, primary screen, PAO1 strain, BacTiter-Glo luminescence, LB-PBS (AID 1144); details: 12 h, higher = more signal
# [4] = CREB reporter modulators without forskolin, primary screen, cell-based, PC12, CRE-LacZ reporter, unstimulated (AID 1145); details: no forskolin, luminescence, 4.5 h, higher = more signal, called active from +8 up or from −8 down
# [5] = CREB reporter modulators under forskolin, primary screen, cell-based, PC12, CRE-LacZ reporter, forskolin-stimulated (AID 1146); details: luminescence, 4.5 h, higher = more signal, called active from +8 up or from −8 down;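 further: PC12 cells with 6xCRE LacZ reporter stimulated by forskolin 10 µM; beta-galactosidase reporter signal reflecting CREB driven transcription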
# [6] = target: Streptavidin (Streptomyces avidinii) (UniProt P22629); test: streptavidin binders on small-molecule microarray, primary screen, artefact control for SMM compound annotation, biophysical, 635/667 nm fluorescence (AID 1147); details: streptavidin binding, higher = more signal;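 further: signal reflects streptavidin binding to arrayed compounds as a control protein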
# Chain of Streptavidin (Streptomyces avidinii) (P22629 whole entry, looked up): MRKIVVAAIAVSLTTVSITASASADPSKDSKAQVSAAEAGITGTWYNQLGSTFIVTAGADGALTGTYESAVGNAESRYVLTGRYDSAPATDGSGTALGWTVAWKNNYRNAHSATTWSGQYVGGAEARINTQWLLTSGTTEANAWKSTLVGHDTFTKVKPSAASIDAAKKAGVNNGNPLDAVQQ
# [7] = small-molecule binders of probe aInhba, primary screen, biochemical, small-molecule microarray, 635/667 nm fluorescence (AID 1148); details: higher = more signal;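 further: score merges 667nm spot fluorescence with signal-to-noise for antibody binding to printed compounds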
# Torsin-1A (Homo sapiens) [8] = target: Torsin-1A (Homo sapiens) (UniProt O14656); test: torsin A binders from cell lysate, primary screen, small-molecule microarray, wild-type, 635/667 nm (AID 1149); details: COS7 hTOR1A-WT lysate, 635 nm fluorescence, higher = more signal
# Chain of Torsin-1A (Homo sapiens) (O14656 whole entry, looked up): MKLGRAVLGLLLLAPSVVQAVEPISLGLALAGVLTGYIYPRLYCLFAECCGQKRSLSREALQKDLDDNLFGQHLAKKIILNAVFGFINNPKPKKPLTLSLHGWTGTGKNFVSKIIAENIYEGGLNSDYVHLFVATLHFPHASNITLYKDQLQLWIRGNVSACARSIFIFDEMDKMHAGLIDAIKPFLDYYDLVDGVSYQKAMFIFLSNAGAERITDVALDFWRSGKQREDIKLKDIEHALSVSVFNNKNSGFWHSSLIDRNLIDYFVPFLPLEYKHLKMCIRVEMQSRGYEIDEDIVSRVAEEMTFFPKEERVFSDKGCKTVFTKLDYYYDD
# Torsin-1A (Homo sapiens) [9] = target: Torsin-1A (Homo sapiens) (UniProt O14656); test: small-molecule binders of mutant TOR1A in lysate, primary screen, cell lysate, small-molecule microarray, COS7 lysate, 635/667 nm fluorescence (AID 1150); details: COS7 hTOR1A mutant lysate, 635 nm fluorescence, higher = more signal;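 further: score pools 667 nm emission and signal to noise measuring lysate protein binding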
# [10] = system: Sonic hedgehog protein (Shh); test: small-molecule binders of Shh protein, primary screen, biochemical, small-molecule microarray, 635/667 nm fluorescence (AID 1151); details: small-molecule microarray binding, 635 nm fluorescence; higher = more signal;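 further: Shh protein binding to compounds spotted on small-molecule microarray slides; score combines spot fluorescence intensity with signal-to-noise across triplicate slides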
# [11] = E. coli DRC41 culture turbidity changes, primary screen, E. coli filamentation inducer project, strain DRC41, OD650, 48 h (AID 1152);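 further: E. coli MC1000 strain DRC41 lacking acrAB efflux pump and sulA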; details: E. coli DRC41 (acrAB sulA), higher = more signal, called active from +8 up or from −8 down
# [12] = small-molecule binders of probe aLefty1, primary screen, biochemical, small-molecule microarray, 635/667 nm fluorescence (AID 1153); details: higher = more signal;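 further: score merges spot fluorescence with signal-to-noise ratio from the scanned slide images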
# [13] = PSAC antagonists in infected red cells, primary screen, cell-based, P. falciparum Indochina, OD700, 1 h (AID 1154); details: P. falciparum Indochina infected RBC osmotic lysis, higher = more signal, called active from +8 up or from −8 down
# [14] = PSAC antagonists in infected red cells, primary screen, cell-based, P. falciparum Indochina, OD700, 2 h (AID 1155);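 further: lysis reports solute entry through the parasite surface anion channel PSAC; channel blockers reduce lysis of infected cells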; details: P. falciparum Indochina infected erythrocytes, osmotic lysis OD700; higher = more signal, called active from +8 up or from −8 down
# [15] = osmotic lysis modulators in infected erythrocytes, primary screen, PSAC antagonist project, cell-based, P. falciparum Indochina, OD700, 3 h (AID 1156); details: higher = more signal, called active from +8 up or from −8 down
# [16] = PSAC antagonists in infected red cells, primary screen, cell-based, P. falciparum Indochina, OD700, 18 h (AID 1157); details: P. falciparum Indochina infected erythrocytes, osmotic lysis OD700, 18 h; higher = more signal, called active from +8 up or from −8 down
# [17] = modulators of S6 phosphorylation in cells, primary screen, cell-based, A549, cytoblot, luminescence, serum-stimulated (AID 1158); details: A549 phospho-S6 cytoblot, 5 h, higher = more signal;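 further: serum-stimulated A549 lung adenocarcinoma cells; signal is phosphorylated S6 detected by cytoblot immunostaining with HRP secondary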
# [18] = target: NADPH oxidase 2 (Homo sapiens) (UniProt P04839); test: NOX2-dependent H2O2 signal modulators, primary screen, NOX inhibitor project, cell-based, HEK293-NOX2, PMA-stimulated, Amplex Red fluorescence (AID 1159); details: 45 min, higher = more signal, called active from +8 up or from −8 down; further: test concentration not given here
# Chain of NADPH oxidase 2 (Homo sapiens) (P04839 whole entry, looked up): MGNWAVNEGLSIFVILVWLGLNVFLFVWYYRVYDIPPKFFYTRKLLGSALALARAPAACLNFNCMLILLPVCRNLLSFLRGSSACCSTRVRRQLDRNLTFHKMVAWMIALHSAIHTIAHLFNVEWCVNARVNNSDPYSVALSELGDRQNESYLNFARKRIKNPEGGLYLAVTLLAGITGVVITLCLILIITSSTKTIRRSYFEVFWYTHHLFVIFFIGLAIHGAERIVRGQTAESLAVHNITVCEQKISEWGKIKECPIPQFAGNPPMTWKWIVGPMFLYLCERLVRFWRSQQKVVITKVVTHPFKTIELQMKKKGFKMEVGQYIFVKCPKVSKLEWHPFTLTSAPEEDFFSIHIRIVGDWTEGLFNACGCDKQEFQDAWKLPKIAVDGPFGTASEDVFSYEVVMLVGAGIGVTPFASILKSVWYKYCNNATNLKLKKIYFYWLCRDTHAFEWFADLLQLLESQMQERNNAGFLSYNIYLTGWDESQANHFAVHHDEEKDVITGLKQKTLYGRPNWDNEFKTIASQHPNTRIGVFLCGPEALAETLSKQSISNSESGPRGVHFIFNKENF
# [19] = target: NADPH oxidase 4 (Homo sapiens) (UniProt Q9NPH5); test: NOX4-dependent H2O2 signal modulators, primary screen, NOX inhibitor project, cell-based, HEK293-NOX4, tetracycline-induced, Amplex Red fluorescence (AID 1160); details: 45 min, higher = more signal, called active from +8 up or from −8 down
# Chain of NADPH oxidase 4 (Homo sapiens) (Q9NPH5 whole entry, looked up): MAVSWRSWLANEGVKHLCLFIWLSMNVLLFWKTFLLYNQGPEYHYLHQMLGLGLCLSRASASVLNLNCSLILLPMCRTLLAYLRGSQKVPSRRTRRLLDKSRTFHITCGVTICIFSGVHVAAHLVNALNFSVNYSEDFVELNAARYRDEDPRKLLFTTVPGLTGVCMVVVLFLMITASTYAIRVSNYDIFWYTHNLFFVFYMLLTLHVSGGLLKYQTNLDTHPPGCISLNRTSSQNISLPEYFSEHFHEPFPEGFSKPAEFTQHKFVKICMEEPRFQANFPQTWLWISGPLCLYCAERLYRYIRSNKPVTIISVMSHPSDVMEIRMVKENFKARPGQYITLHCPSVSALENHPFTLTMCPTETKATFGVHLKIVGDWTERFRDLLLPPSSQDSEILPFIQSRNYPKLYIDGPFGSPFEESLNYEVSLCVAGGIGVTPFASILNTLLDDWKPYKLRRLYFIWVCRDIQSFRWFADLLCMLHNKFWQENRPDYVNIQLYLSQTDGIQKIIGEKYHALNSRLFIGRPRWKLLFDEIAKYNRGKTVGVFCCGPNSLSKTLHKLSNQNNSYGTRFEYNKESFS
# [20] = target: NADPH oxidase 5 (Homo sapiens) (UniProt Q96PH1); test: NOX5-dependent H2O2 signal modulators, primary screen, NOX inhibitor project, cell-based, HEK293-NOX5, Amplex Red fluorescence (AID 1161); details: HEK293-NOX5, ionomycin, 45 min, higher = more signal
# Chain of NADPH oxidase 5 (Homo sapiens) (Q96PH1 whole entry, looked up): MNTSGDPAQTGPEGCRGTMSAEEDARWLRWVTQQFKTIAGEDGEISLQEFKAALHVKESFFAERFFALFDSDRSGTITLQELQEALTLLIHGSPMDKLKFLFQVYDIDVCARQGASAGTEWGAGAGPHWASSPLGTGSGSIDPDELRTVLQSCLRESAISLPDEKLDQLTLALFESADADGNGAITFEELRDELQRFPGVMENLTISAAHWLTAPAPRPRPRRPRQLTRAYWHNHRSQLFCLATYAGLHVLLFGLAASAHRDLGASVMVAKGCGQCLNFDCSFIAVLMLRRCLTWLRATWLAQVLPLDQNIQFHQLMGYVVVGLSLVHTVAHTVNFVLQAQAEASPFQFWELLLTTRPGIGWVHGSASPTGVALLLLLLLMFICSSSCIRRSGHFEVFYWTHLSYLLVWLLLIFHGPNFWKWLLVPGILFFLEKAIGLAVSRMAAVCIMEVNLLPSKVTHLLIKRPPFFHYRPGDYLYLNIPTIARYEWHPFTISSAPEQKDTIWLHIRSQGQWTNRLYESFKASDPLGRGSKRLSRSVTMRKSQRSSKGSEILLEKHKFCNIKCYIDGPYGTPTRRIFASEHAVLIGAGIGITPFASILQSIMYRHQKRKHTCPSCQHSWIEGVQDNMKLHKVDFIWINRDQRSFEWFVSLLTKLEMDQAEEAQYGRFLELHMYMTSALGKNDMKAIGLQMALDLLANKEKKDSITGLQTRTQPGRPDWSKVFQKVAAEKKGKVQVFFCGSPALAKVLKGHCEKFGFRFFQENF
Structure (SMILES),composite z-score [1],z-score [2],z-score [3],z-score [4],z-score [5],composite z-score [6],composite z-score [7],composite z-score (Torsin-1A (Homo sapiens) [8]),composite z-score (Torsin-1A (Homo sapiens) [9]),composite z-score [10],z-score [11],composite z-score [12],z-score [13],z-score [14],z-score [15],z-score [16],z-score [17],z-score [18],z-score [19],z-score [20]
C=CCN1C(=O)[C@]2(O[C@H](CCO)[C@@H]([Si](C)(C)c3ccc(OC)cc3)[C@@H]2C)c2cc(NC(=O)c3ccc(OC)cc3)ccc21,0.211,-7.99 (inactive),-0.236 (inactive),15.2 (active),-1.43 (inactive),0.535,0.0541,0.598,0.726,2.11,-1.25 (inactive),0.0494,7.31 (inactive),2.69 (inactive),-0.357 (inactive),1.3 (inactive),-0.309,-3.97 (inactive),-0.48 (inactive),1.38
C=C(/C(=C/C[C@H](OC(=O)c1ccncc1)c1cccc(OCCO)c1)c1cnc2ccccc2c1)C(C)C,0.518,-7.81 (inactive),0.503 (inactive),30.3 (active),-0.386 (inactive),0.929,-0.05,-0.382,-0.22,2.23,-0.599 (inactive),-0.0046,6.01 (inactive),2.44 (inactive),-2.09 (inactive),0.626 (inactive),-0.787,-4.67 (inactive),-0.946 (inactive),-1.49
C=CC1c2cc(O)c(OC)cc2CCN1Cc1ccc([N+](=O)[O-])o1 (stereo not given),0.17,-0.244 (inactive),1.47 (inactive),-0.321 (inactive),-0.625 (inactive),0.39,0.027,-0.17,0.745,-0.873,1.09 (inactive),0.0455,7.89 (inactive),1.17 (inactive),-0.0585 (inactive),0.596 (inactive),0.325,-3.42 (inactive),-3.12 (inactive),-3.25
CCN(CC)c1ccc(N2CC=CC34O[C@@H]5/C=C\CCC(C)OC(=O)C5[C@H]3C(=O)N(C(C)CO)[C@@H]4C2=O)cc1 (stereo not given in full),-0.0075,0.269 (inactive),0.515 (inactive),0.87 (inactive),0.46 (inactive),-0.417,-0.0986,-0.0697,-0.116,0.808,1.23 (inactive),-0.196,0.946 (inactive),-0.227 (inactive),0.987 (inactive),0.304 (inactive),-0.276,0.33 (inactive),-0.619 (inactive),1.69
COc1cc(NN2C(C(O)c3ccc(I)cc3)C=CC3C(=O)N(c4ccccc4)C(=O)C32)cc(OC)c1OC (stereo not given),0.378,-3.44 (inactive),-1.28 (inactive),-0.136 (inactive),0.0938 (inactive),0.901,0.233,0.544,0.743,0.325,-0.877 (inactive),0.365,2.08 (inactive),0.477 (inactive),0.481 (inactive),-0.497 (inactive),1.52,-3.15 (inactive),-4.09 (inactive),-6.01
COC(=O)C(CC#Cc1ccc2c(c1)[C@]1(C(=O)N2)[C@H](C(=O)Nc2nc3ccccc3s2)[C@H]2C(=O)O[C@H](c3ccccc3)[C@H](c3ccccc3)N2[C@@H]1c1ccc(OCCO)cc1)C(=O)OC,1.07,-2.48 (inactive),-1.7 (inactive),0.415 (inactive),-0.856 (inactive),1.25,0.146,1.65,0.541,1.53,2.65 (inactive),0.5,5.91 (inactive),0.782 (inactive),0.299 (inactive),-1.27 (inactive),1.76,1.1 (inactive),0.326 (inactive),0.613
CCOC(=O)C1=C[C@@H](C(C)(C)C)N(S(=O)(=O)c2ccc(C)cc2)[C@H]1c1ccccc1,0.251,-4.44 (inactive),1.43 (inactive),0.696 (inactive),-0.276 (inactive),1.29,0.27,0.0214,0.611,0.871,-0.492 (inactive),0.407,-0.132 (inactive),0.457 (inactive),-0.803 (inactive),-0.0282 (inactive),-0.667,-0.707 (inactive),-0.655 (inactive),-0.083
COc1ccc(C#Cc2ccc3c(c2)[C@]2(C(=O)N3)[C@H](C(=O)N3CCCCCCC3)[C@H]3C(=O)O[C@H](c4ccccc4)[C@H](c4ccccc4)N3[C@@H]2c2ccc(O)cc2)cc1,0.696,-0.71 (inactive),-0.768 (inactive),0.0653 (inactive),-0.202 (inactive),0.627,0.939,0.589,1.42,1.6,-0.821 (inactive),2.04,0.445 (inactive),0.391 (inactive),-0.562 (inactive),0.271 (inactive),-0.0624,0.697 (inactive),0.174 (inactive),0.00156
